Measured values published in PubChem BioAssay (NCATS).
Inconclusive results are not listed. Where a call stands in place of a potency, no number is given. Activity calls are given as the source filed them. The call rests on the fitted dose curve; in most records, active means well fitted inhibition curve with a large enough effect; inconclusive means small, poorly fitted or top-dose-only effect; inactive means flat fitted curve, though single readings scatter.

Molecular target: Aldehyde dehydrogenase, mitochondrial (Homo sapiens) (UniProt P05091)
Test: qHTS for Inhibitors of the Aldehyde Dehydrogenase Family (ALDH2) Primary screen (AID 2061308); further: nearly all actives have a fitted effect of over 55% in size
Conditions: ALDH2 enzyme inhibition qHTS, 1536-well; series mostly up to 56 µM

SMILES | Potency
CCC1(CC)CCN(C(=O)CC(c2ccc3c(c2)OCO3)c2c(O)cc(OC)cc2OC)C1 (stereo not given) | inactive
Cc1ccc(OCCn2c(CCNC(=O)c3ccc(C(F)(F)F)cc3)nc3ccccc32)cc1 | inactive
Cc1ccc(-c2ccc(=O)n(CCNCCc3ccccc3)n2)cc1 | inactive
CCCCn1cnc2cc(C(=O)N3CCCCC3)ccc21 | inactive
Cc1ccc(S(=O)(=O)Nc2ccc(C(=O)Nc3nc(-c4ccccc4)cs3)c(Cl)c2)cc1 | inactive
COc1ccc(C(=O)O[C@H]2C=COC=C3C=C4C(=O)N(C)C(=S)C(=O)N4[C@@H]32)cc1Oc1cc(C=O)ccc1O | inactive
Cc1ccc(S(=O)(=O)Nc2ccc(C(=O)Nc3nc(-c4ccccc4)cs3)cc2Cl)cc1 | inactive
CNc1oc(-c2cccs2)nc1C#N | inactive
Cc1ccc(OCCn2c(CCNC(=O)c3cccc(C)c3)nc3ccccc32)cc1 | inactive
N#Cc1c(-c2ccc(OCCOCCOCCNC(=O)CCCC[C@@H]3SC[C@@H]4NC(=O)N[C@@H]43)cc2)no[n+]1[O-] | inactive
O=C(Nc1ccc(Cl)c([N+](=O)[O-])c1)Nc1cccc(-c2ccncc2)n1 | inactive
O=C(Cn1cc(CN(Cc2ccccc2)Cc2ccccc2)nn1)Nc1cc(C(F)(F)F)ccc1Cl | inactive
O=C(Cc1ccccc1)Nc1sc2c(c1C(=O)Nc1ccc(Cl)cc1)CCOC2 | inactive
O=S(=O)(c1cccc(O)c1)N1CCN(S(=O)(=O)c2c(F)cccc2F)CC1 | inactive
Cc1ccc(NS(=O)(=O)c2cc3c(cc2Br)NC(=O)CO3)cc1C | inactive
Cc1cc2c(cc1C1(c3ccc(C(=O)O)cc3)CC1)C(C)(C)CCC2(C)C | inactive
O=C1CCCC2=C1C(c1[nH]ncc1Cl)N=C(Nc1ccccc1)N2 (stereo not given) | inactive
COc1cc([C@H]2O[C@H](c3cc(OC)c4c(c3)OCO4)[C@H](C)[C@H]2C)cc(OC)c1OC | inactive
COC(=O)c1ccc(NC(=O)c2nc3ccccc3n(C)c2=O)cc1 | inactive
COc1ccccc1NC(=O)c1ccc2ccccc2c1 | inactive

SMILES | Potency
Cc1cccc(Cn2ncc3c4sc(C)cc4n(C)c3c2=O)c1 | inactive
Cc1cc(C)nc(NC(=S)N2CCN(c3nccs3)CC2)c1 | inactive
O=S(=O)(NC[C@@H]1CCC[C@H](CNS(=O)(=O)c2c(F)cccc2F)C1)c1ccc2c(c1)OCCO2 | inactive
CC1CC(O)/C=C/C(O)/C=C\C(=O)O1 (stereo not given) | inactive
CC(=O)c1cccc(-c2ccc(-c3nc4ccccc4c(=O)[nH]3)o2)c1 | inactive
CC(C)(C)[C@H](NC(=O)c1ccc(N)c(Cl)c1)C(=O)N1CCC[C@H]1C(=O)N[C@H](C#N)Cc1nn[nH]n1 | inactive
CC1OC2OC3C(OCC(O)C3O)OC(=O)C34CCC(C)(C)CC3C3=CCC5C6(C)CC(O)C(OC7OC(CO)C(O)C(O)C7OC7OCC(OC(=O)CC(C)(O)CC(=O)OC1C(OC1OCC(O)C(O)C1O)C2O)C(O)C7O)C(C)(CO)C6CCC5(C)C3(C)CC4O (stereo not given) | inactive
CC(NCc1ccc2c(c1)nc(NC(=O)c1ccc(-c3cn[nH]c3)s1)n2CC(C)(C)O)C(C)(C)C (stereo not given) | inactive
Fc1cc(Nc2nc(-c3ccncc3)nc3ccccc23)ccc1-n1cncn1 | inactive
Cc1ccc(OCCn2c(CCNC(=O)C3CCCCCC3)nc3ccccc32)cc1 | inactive
N#Cc1c(-c2ccccc2)no[n+]1[O-] | inactive
O=C1CCCC2=C1C(c1ccc(F)cc1)N=C(Nc1nc3ccccc3o1)N2 (stereo not given) | inactive
Cc1ccc(OCCn2c(CCNC(=O)c3ccccc3C)nc3ccccc32)cc1 | inactive
c1nc(OCc2cnc[nH]2)c2cc(-c3ccc4c(c3)OCO4)ccc2n1 | inactive
O=C1CCCC2=C1[C@@]1(CCC(c3ccccc3)C1)N=C(Nc1nc3ccccc3o1)N2 (stereo not given in full) | inactive
O=[N+]([O-])c1ccc(-c2nc(Nc3ccc(F)c(F)c3)c3ccccc3n2)cc1 | inactive
Nc1ccc(Cl)cc1C(=O)c1ccc[nH]1 | inactive
CCNC(=O)C1CCN(C(=O)C(C)(C)NC(=O)Nc2ccccc2Cl)CC1 | inactive
CCOC(=O)c1nn(-c2ccccc2)c(=O)c2c(N)sc(C)c12 | inactive
CC(C)(C)OC(=O)Nc1ncnc2c1C(c1ccccc1)c1c(ccc3ccccc13)O2 (stereo not given) | inactive
